# PubChem BioAssay (NCI)
# About 79,000 compounds went through this panel and 15% of them were active in at least one assay; those are over-represented in the sample as a whole. Values without a mark were called inactive. No stated cut-off is given here; in the data, active means growth inhibition above about 70%; inactive means the rest.
# Assay: NCI Yeast Anticancer Drug Screen. Data for the sgs1 mgt1 strain (AID 161);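 further: 0% = growth of cultures given vehicle only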
# Details: S. cerevisiae sgs1 mgt1 strain, at 50.0 µM, stronger effect = higher value
# How it was run: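 This yeast growth screen uses a strain with defined DNA-repair lesions; compound-treated growth is compared with vehicle-treated growth.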
row,SMILES,growth inhibition
1,C1CCC2[N-]CCCC2C1.C1CCC2[N-]CCCC2C1.[Cl][Pt+2][Cl] (stereo unspecified),55.2%
2,NC(=O)Nc1cc(NC(N)=O)cc(N(CCCl)CCCl)c1,-20.1%
3,Oc1ccccc1C=NCCN=Cc1ccccc1O.[Zn+2],-25.1%

# Assay: NCI Yeast Anticancer Drug Screen. Data for the cln2 rad14 strain (AID 165);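 further: 0% = growth equal to vehicle treated cultures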
# Details: S. cerevisiae cln2 rad14 strain, at 50.0 µM, stronger effect = higher value
# How it was run: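 Strain: cln2 rad14 yeast, altered in cell cycle control and DNA damage repair. Read-out: growth inhibition vs vehicle.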
row,SMILES,growth inhibition
1,CCCCOP(=O)(O)OCCCC.[V],-17.1%
2,O=C(Nc1ncn[nH]1)C(Cl)(Cl)Cl,-53%
3,CCN(CC)C(=O)CCNC(C)Cc1c[nH]c2ccccc12 (stereo unspecified),22.1%
4,C1CCC2[N-]CCCC2C1.C1CCC2[N-]CCCC2C1.[Cl][Pt+2][Cl] (stereo unspecified),22.9%
5,NC(=O)Nc1cc(NC(N)=O)cc(N(CCCl)CCCl)c1,-7.15%
6,Oc1ccccc1C=NCCN=Cc1ccccc1O.[Zn+2],-53.8%

# Assay: NCI Yeast Anticancer Drug Screen. Data for the bub3 strain (AID 167)
# Details: S. cerevisiae bub3 mutant strain, at 50.0 µM, stronger effect = higher value
# How it was run: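 Inhibition values come from growth of compound-treated mutant yeast normalised to vehicle-treated controls.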
row,SMILES,growth inhibition
1,CCCCOP(=O)(O)OCCCC.[V],-10.9%
2,C1CCC2[N-]CCCC2C1.C1CCC2[N-]CCCC2C1.[Cl][Pt+2][Cl] (stereo unspecified),59.4%
3,NC(=O)Nc1cc(NC(N)=O)cc(N(CCCl)CCCl)c1,-15.7%
4,Oc1ccccc1C=NCCN=Cc1ccccc1O.[Zn+2],-7.8%

# Assay: NCI Yeast Anticancer Drug Screen. Data for the mlh1 rad18 strain (AID 175)
# Details: S. cerevisiae mlh1 rad18 strain growth inhibition; at 50.0 µM; stronger effect = higher value
# How it was run: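 A repair-deficient yeast strain is exposed to test compound, and growth is scored relative to vehicle-treated controls.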
row,SMILES,growth inhibition
1,Cc1ccc(-n2c(=S)[nH]c3ccccc3c2=O)cc1,-20.9%
2,Cc1ccc(-c2cc(Cl)c3cc(S(=O)(=O)F)ccc3n2)cc1,-9.1%
3,CCCCOP(=O)(O)OCCCC.[V],0.65%
4,COc1ccc(CC[N+](C)(C)C)cc1,32.5%
5,O=C(Nc1ncn[nH]1)C(Cl)(Cl)Cl,-7.25%
6,CC1NCCc2cc(O)c(O)cc21 (stereo unspecified),40%
7,O=C(CBr)OCCCS(=O)(=O)O,-33.8%
8,C[N+]1([O-])C2CCC1CC(OC(=O)C(O)c1ccccc1)C2 (stereo unspecified),3.4%
9,COc1ccc(C(=O)OC2CC3CCC(C2)N3)cc1OC (stereo unspecified),22.8%
10,CCN(CC)C(=O)CCNC(C)Cc1c[nH]c2ccccc12 (stereo unspecified),-37.5%
11,Cc1cccc(-c2cc(Cl)c3cc(S(=O)(=O)F)ccc3n2)c1,-33.4%
12,O=c1c2ccccc2[nH]c(=S)n1-c1cccc(Cl)c1,27.4%
13,CNCCc1ccc(O)c(O)c1,-6.15%
14,CC(Cc1ccccc1)N(C)CC1C(=O)C2CCC1C2 (stereo unspecified),6.25%
15,NC(=NC1CCCCCCCCCCC1)N[N+](=O)[O-],12.3%
16,Cc1ccc(-n2c(=S)[nH]c3ccccc3c2=O)cc1F,-18.1%
17,CN1C2c3ccccc3C3C4c5ccccc5C(C31)C(C2[N+](=O)[O-])N4C (stereo unspecified),-13.5%
18,C1CCC2[N-]CCCC2C1.C1CCC2[N-]CCCC2C1.[Cl][Pt+2][Cl] (stereo unspecified),64.6%
19,CN1CCN(c2ccc(Cl)cc2)CC1,0.7%

row,SMILES,growth inhibition
1,NC(=O)Nc1cc(NC(N)=O)cc(N(CCCl)CCCl)c1,-24.1%
2,Clc1cccc(NC2=NCCS2)c1,-40.8%
3,Brc1ccc(C[N+]23CCN(CC2)CC3)cc1,-16%
4,NC(=O)NNc1ccc([N+](=O)[O-])cc1[N+](=O)[O-],14.8%
5,CSC(=S)NNC(=O)c1cccc(S(=O)(=O)F)c1,50.7%
6,c1ccc2c(c1)O[As](O[As]1Oc3ccccc3O1)O2,10.2%
7,CC1C2C=CC1C(c1c3ccc(=O)cc-3oc3cc(O)ccc13)C2C(=O)O (stereo unspecified),21.4%
8,O=C(CBr)OCS(=O)(=O)O,-6.2%
9,COc1ccc(S(=O)(=O)F)cc1NC(=O)c1ccc2ccccc2c1O,41.6%
10,COc1ccc(-n2c(=S)[nH]c3ccccc3c2=O)cc1,4.8%
11,CCCOP(=O)(CCl)OCCC,8.25%
12,C/C=C1\CN2CCC1CC2C(O)c1ccnc2ccc(O)cc12 (stereo unspecified),32.2%
13,COc1cccc(N=C(N)N[N+](=O)[O-])c1,-7.25%
14,O=C(CCN1CC=C(c2ccccc2)CC1)NCc1ccccc1,8.55%
15,O=c1c2ccc(Cl)cc2[nH]c(=S)n1-c1ccc(Cl)cc1,11%
16,O=C(/C=C/c1ccccc1)NCCc1cnc[nH]1,16.4%
17,CCOC(=O)c1ccc2nc(-c3ccc(S(=O)(=O)F)cc3)cc(Cl)c2c1,23.5%
18,O=[N+]([O-])c1ccc(C[N+]23CCN(CC2)CC3)cc1,3.8%
19,O=C1C(Cl)=C(Cl)C1(Cl)Cl,-2.65%
